# Screening data as filed in PubChem.
# Compounds with a hit are over-represented: about 7.3% of the library has one in this group of screens.
# ELG1 genotoxic: qHTS screen for small molecules that induce genotoxicity in human embryonic kidney (HEK293T) cells expressing luciferase-tagged ELG1; HEK293T ELG1-luciferase reporter, luminescence, 16 h; Potency, µM (top dose mostly 46 µM), for the others: at the top dose activity change, positive = activation, most hits filed as activators; 330,000 tested, 1.3% active; AID 504466, 2011; further: % of control where 0% means no effect; nearly all actives have a fitted effect of over 60% in size
#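 ELG1-luciferase HEK293T cells, 2,000/well; compound pinned in; 16 hr, 37 °C, 5% CO2; ONE-Glo, 30 min RT; luminescence on CCD imager.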
# uPA surface inh: qHTS for Inhibitors of Cell Surface uPA Generation. Potency, µM (series often up to 38.3 µM), for inactives: top-dose activity change, negative = inhibition, hits mostly inhibitors. AID 540303, 2011. 330,000 tested, 0.31% active. cell surface uPA generation assay, qHTS; active means well fitted inhibition curve with a large enough effect; inconclusive means small, poorly fitted or top-dose-only effect; inactive means no such curve, though single readings can be large or run the other way; tested in mouse RAW 264.7 cells; further: on the % scale 0 is the no-effect control and ±100 the full control effect; nearly all actives have a fitted effect of over 55% in size
# FLuc counter: qHTS profiling assay for firefly luciferase inhibitor/activator using purifed enzyme and Km concentrations of substrates (counterscreen for miR-21 project). 360,000 tested, 6.9% active. purified FLuc, Km substrates, luminescence inhibition. Luciferin 4-monooxygenase (Photinus pyralis), P08659. AID 588342, 2011. Potency, µM (top dose mostly 57.5 µM), for inactives: at the highest dose activity change, negative = inhibition, hits mostly inhibitors;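 further: plate controls were vehicle for no effect and reference inhibitor for full effect; nearly all actives have a fitted effect of over 55% in size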
# Target sequence (P08659 whole entry, looked up): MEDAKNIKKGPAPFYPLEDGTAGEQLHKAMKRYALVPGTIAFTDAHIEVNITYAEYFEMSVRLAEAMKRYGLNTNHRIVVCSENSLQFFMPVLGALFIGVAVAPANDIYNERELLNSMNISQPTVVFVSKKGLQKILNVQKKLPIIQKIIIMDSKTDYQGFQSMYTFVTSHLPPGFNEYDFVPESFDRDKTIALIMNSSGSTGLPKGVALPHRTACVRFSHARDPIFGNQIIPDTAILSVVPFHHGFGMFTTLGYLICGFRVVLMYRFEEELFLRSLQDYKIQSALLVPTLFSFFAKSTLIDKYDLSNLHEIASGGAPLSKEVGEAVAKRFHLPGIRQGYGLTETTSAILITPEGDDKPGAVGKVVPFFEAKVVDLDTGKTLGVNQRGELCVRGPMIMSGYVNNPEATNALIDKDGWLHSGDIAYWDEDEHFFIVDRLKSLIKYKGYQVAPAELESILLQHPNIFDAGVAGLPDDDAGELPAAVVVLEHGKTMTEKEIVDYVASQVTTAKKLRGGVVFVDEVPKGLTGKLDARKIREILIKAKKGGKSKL
#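 Purified P. pyralis luciferase, 10 nM final, with Km-level 10 uM D-luciferin and 10 uM ATP in 50 mM Tris acetate pH 7.5, 10 mM Mg acetate, 0.01% Tween-20, 0.05% BSA; 6-point qHTS titration about 60 µM downward; luminescence read.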
# NPC1 prom act: qHTS Assay for NPC1 Promoter Activators. Huh7 NPC1 promoter luciferase reporter, 24 h. Potency, µM (series often up to 9.22 µM), without a hit: at the highest dose activation, usual class: activators. 320,000 tested, 2.4% active; further: % of control where 0% means no effect; nearly all actives have a fitted effect of over 60% in size
#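 Compounds in DMSO were transferred onto Huh7 NPC1-luciferase reporter cells pre-incubated 2 h; after 24 h at 37 °C, Amplite reagent was dispensed and luminescence recorded 10 min later.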
# SMN2 splice up: qHTS Assay for Enhancers of SMN2 Splice Variant Expression. HEK293 SMN2-luciferase splicing reporter, luminescence, 30-36 h. Potency, µM (series often up to 46.1 µM), inactives show at the highest dose activity change, positive = activation, hits mostly activators. 210,000 tested, 2.8% active. AID 1458, 2008; further: % of control where 0% means no effect; nearly all actives have a fitted effect of over 55% in size
#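 HEK293 cells carry an SMN2 minigene-luciferase reporter in which exon 7 inclusion puts luciferase in frame. Cells were seeded at 2000 cells/well, attached for 10-12 hours, then exposed to compounds for 30-36 hours at 37C before ONE-Glo luminescence.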
# Rab9 promoter act: qHTS Assay for Rab9 Promoter Activators; Huh7 Rab9 promoter-luciferase reporter, luminescence, 24 h; Potency, µM (titrated, usually from 9.22 µM), without a hit: top-dose activation, negative = inhibition, most hits filed as activators; 320,000 tested, 2.8% active; further: % of control where 0% means no effect; nearly all actives have a fitted effect of over 60% in size
#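 Luminescence from Amplite-detected luciferase (10 minutes, ambient) reports Rab9 promoter activation. Before that, stable Rab9-luciferase Huh7 cells (1500/well, reduced-serum OP-MEM I plus 10% FBS) were exposed to compound for 24 hours at 37C.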
# * marks the source's active call; other numbers are inactive results; ? = inconclusive; · = no result shown. Unless noted, the call rests on the fitted dose curve; in most records, active means well fitted curve in the direction sought with a large enough effect; inconclusive means small, poorly fitted or top-dose-only effect, or another doubt; inactive means no such curve, though single readings can be large; an effect the other way counts as inactive or inconclusive. Potency means the concentration at half of the fitted maximal effect.
SMILES,ELG1 genotoxic,uPA surface inh,FLuc counter,NPC1 prom act,SMN2 splice up,Rab9 promoter act
CC(C)CC1N=C2c3ccccc3N=C(SCC(=O)NCCc3ccc(Cl)cc3)N2C1=O (configuration not stated),·,·,0%,·,·,·
CCOc1ccccc1NC(=O)C1=C(C)Nc2ncnn2C1c1sccc1C (configuration not stated),·,·,-13%,·,·,·
CCS(=O)(=O)N1CC(=O)N(c2cc(C)cc(C)c2)C(C)(C(=O)NC2CCCCC2)C1 (configuration not stated),·,·,-1%,·,·,·
OCC1CCCN(C(=S)Nc2ccc(Oc3ccccc3)cc2)C1 (configuration not stated),17%,1%,13µM*,?,·,1.8µM*
Cc1ccc(NC(=O)c2ccc3nc[nH]c3c2)cc1C,?,0%,9.5µM*,2.8µM*,11µM*,1.8µM*
CC(C)(C)c1cc(NC(=O)c2cccc([N+](=O)[O-])c2)no1,?,-8%,?,2.2µM*,2.8µM*,1.4µM*
O=C(Nc1ccccc1C(=O)O)c1cccc(C(=O)Nc2ccccc2C(=O)O)c1,-16%,-4%,19µM*,0%,·,1%
Cc1ccc(-c2cc(C(=O)NCCc3ccccc3)c3ccccc3n2)cc1C,·,·,8.5µM*,·,·,·
Clc1nnc(N/N=C/c2ccccc2)c2ccccc12,7.1µM*,·,2.7µM*,21%,18µM*,?
CCc1ccc(NC(=O)CCC(=O)c2ccccc2)cc1,3%,-2%,13µM*,0%,·,-6%
Cc1cc(C)n(-c2nc(NCCCO)c3c4c(sc3n2)CCCC4)n1,6%,-10%,21µM*,20%,-48%,16%
CSc1nn(CC(=O)Nc2cc(C)ccc2C)c(N)c1S(=O)(=O)c1ccccc1,·,·,-8%,·,·,·
O=C(/C=C/Nc1ccc(Br)cc1F)c1ccccc1,?,-9%,0.11µM*,1.3µM*,-43%,0.45µM*
O=C(NCc1nc2cccnc2n1Cc1ccc(F)cc1)c1ccccc1C(F)(F)F,·,·,-6%,·,·,·
Cc1ccc(-c2nc3sc(C(N)=O)c(N)c3c3c2CCCC3)cc1,-6%,4%,0%,-6%,10%,-6%
CCCCN1C(C(=O)c2ccccc2)=C(OC(C)=O)c2ccccc2S1(=O)=O,·,·,·,·,-70%,·
CCOC(=O)/C(C#N)=C/c1cc(C)n(-c2ccccc2)c1C,0.65µM*,3%,0.54µM*,3.2µM*,-73%,0.56µM*
CC(=O)c1csc(Nc2ccccc2Cl)n1,?,-1%,19µM*,3.2µM*,·,2.8µM*
Oc1csc(Cc2nc(-c3ccc4ccccc4c3)cs2)n1,?,6%,?,?,?,2.8µM*
CSc1nnc(-c2ccc(Cl)cc2Cl)o1,?,2%,12µM*,?,16%,?
Cc1ccc(CN2CCSc3ccc(C(=O)Nc4ccc(C)cc4)cc32)cc1,·,·,21µM*,·,?,·
CN1CCN(c2ccc(NC(=S)NC(=O)/C=C/c3ccco3)cc2)CC1,?,-6%,24µM*,?,·,?
CCCN1CCN(CCCNC(=O)c2ccc3c(c2)sc2nc(-c4ccc(OCC)cc4)cn23)CC1,·,·,11µM*,·,-94%,·
Cc1ccc2cc(CCNC(=O)c3cccs3)c(=O)[nH]c2c1C,?,3%,5.4µM*,2.8µM*,10µM*,2.8µM*
O=C1NC(=Nc2ccccc2)S/C1=C\c1cccnc1,6%,-12%,?,2%,·,-1%
SMILES,ELG1 genotoxic,uPA surface inh,FLuc counter,NPC1 prom act,SMN2 splice up,Rab9 promoter act
CCOc1ccc(NC(=O)c2[nH]c(C)c(C(C)=O)c2C)cc1,?,-19%,15µM*,?,·,?
CCc1ccc2c(c1)c(=O)c(S(=O)(=O)c1ccccc1)cn2CC(=O)Nc1ccc(OC)cc1,·,·,-2%,·,1%,·
CCCn1c(-c2ccc[nH]c2=O)nc2cc(C)c(C)cc21,?,-11%,13µM*,0%,·,19%
CCOC(=O)c1cnc(SCC(C)C)nc1N,?,4%,6.7µM*,3.2µM*,14µM*,2.5µM*
CC1CCCN(C(=S)Nc2ccc(Nc3ccccc3)cc2)C1 (configuration not stated),7%,1%,?,28%,·,3.5µM*
Cc1ccccc1-c1noc(C2CCCCC2)n1,13%,2%,17µM*,-1%,-6%,9%
COc1ccc(C2c3cccn3CCN2S(=O)(=O)c2ccc([N+](=O)[O-])cc2)cc1 (configuration not stated),·,·,-2%,·,·,·
OC1(c2ccccc2)CN(c2ccccc2)C2=[N+]1CCS2 (configuration not stated),-2%,8%,-3%,0%,-7%,0%
Cc1cc(Cl)ccc1NC(=O)CN(c1ccccc1Br)S(C)(=O)=O,·,·,-2%,·,16%,·
Cc1cc(C)nc(Nc2nc(-c3ccccc3)cs2)n1,1.6µM*,?,?,?,·,0.71µM*
O=C(c1cccc(Cl)c1)N1CCC(c2nc3c(nnn3Cc3ccc(F)cc3F)c(=O)[nH]2)CC1,·,·,-7%,·,-17%,·
CC(=O)NCCNC(=O)c1ccc(-n2c(C)ccc2C)cc1,23µM*,-8%,-7%,14%,·,?
O=C(Nc1ccccc1)Nc1ccc2c(c1)CCC2,?,-8%,2.7µM*,2.5µM*,·,3.5µM*
Cc1ccc(NC(=O)CSc2ncc(S(=O)(=O)c3ccc(C(C)C)cc3)c(=O)[nH]2)cc1C,·,·,?,·,-3%,·
Cc1ccc(-n2ncc3c(NCCCN4CCOCC4)ncnc32)c(C)c1,-2%,-9%,-1%,1%,-8%,-7%
CC1CCCN(CCCNC(=O)c2ccc3c(c2)N(Cc2ccc(Cl)cc2)C(=O)c2ccccc2S3(=O)=O)C1 (configuration not stated),·,·,4%,·,-102%,·
CN1CCN(C(=O)/C(=C\c2cccnc2)NC(=O)c2cccc(Br)c2)CC1,2%,0%,-1%,-8%,·,-3%
N#C/C(=C\c1cccs1)C(=O)NCc1ccccc1,6%,5%,-12%,0%,11%,0%
Fc1ccc(N/N=C/C=C/c2ccccc2)c(F)c1,?,15%,27µM*,?,?,?
CC(=O)NCCc1cc2ccc(C)c(C)c2[nH]c1=O,17%,15%,3%,-2%,?,-6%
O=C(COC(=O)c1cccnc1Cl)Nc1cc(S(=O)(=O)N2CCCCC2)ccc1Cl,-1%,4%,-1%,-9%,3%,7%
